Data taken from PubChem BioAssay AID449762 (Southern Research Specialized Biocontainment Screening …, 2010).
In all, about 330,000 compounds went through this assay and about 1,900 (0.58%) were called active. Inconclusive results (about 4%) are left out. A selection follows. Entries with a potency or affinity are not part of this list. A number with no mark means an inactive call. Cut-off read from the data, not from the text of the source: inconclusive = inhibition above about 70% without an active follow-up result; inactive = below that.

assay: M. tuberculosis growth inhibition, HTS (AID 449762);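 note: bacterial growth assessed after seven days of incubation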; settings: M. tuberculosis H37Rv growth inhibition, 7H9 media; at 25 µM; hits give high values

SMILES | inhibition [%]
O=C(CSCc1ccccc1Cl)Nc1c[nH]c(=O)[nH]c1=O | 1.55
Cn1c(NCC(O)c2ccccc2)nc2c1c(=O)n(Cc1ccc(Cl)cc1)c(=O)n2C (centres undefined) | 48.9
CC(O)CNc1nc2c(c(=O)n(Cc3ccc(Cl)c(Cl)c3)c(=O)n2C)n1C (centres undefined) | 6.85
CCOC(=O)c1ccc(COC(=O)CNC(=O)CNC(=O)Cc2ccccc2)cc1 | -12.4
COc1cc(OC)c(NC(=O)CCCNC(=O)Cn2cnc3sc(C)c(C)c3c2=O)cc1Cl | -3.56
CCN(CC(=O)Nc1ccc(NC(C)=O)cc1)C(=O)c1ccccc1SCC(=O)N1CCCC1 | 6.02
O=C(NCCOc1ccccc1F)c1cccc(S(=O)(=O)N2CCN(c3ccccc3)CC2)c1 | 4.44
c1ccc2nc(-c3ccncc3)ccc2c1 | -14.1
c1ccc(-c2ccc3ccccc3n2)cc1 | -0.21
Cc1cc(C)c(C#N)c(SCC(=O)c2cc(C)n(CCc3ccccc3)c2C)n1 | -0.68
O=C(NCCCN1CCOCC1)c1ccc(Sc2ccc(F)cc2)c([N+](=O)[O-])c1 | -0.04
COc1ccc(NC(=O)CNC(=O)C2CCCCC2)cc1 | 13.5
NS(=O)(=O)c1ccc(NC(=O)CSC2CCCCC2)cc1 | -6.63
CCC(C)NC(=O)CN1C(=O)NC2(CCOc3ccccc32)C1=O (centres undefined) | 7.03
CC(C)C1(C(C)C)OC(=O)c2ccccc21 | 0.62
CCCn1ncc(CN2CCC(Cc3cccc(F)c3)(C(=O)OCC)CC2)c1C | -1.6
N=c1n(Cc2ccccc2)c2ccccc2n1CC(O)COc1ccccc1 (centres undefined) | 14.3
COc1ccc(OCC(O)Cn2c(=N)n(Cc3ccccc3)c3ccccc32)cc1 (centres undefined) | 26.5
CSCC(=O)N1CCCC(CNC(=O)c2ccc(-c3ccccc3)cc2)C1 (centres undefined) | 3.04
CC(=O)CCC(=O)N1CCCC(CNC(=O)c2ccc(-c3ccccc3)cc2)C1 (centres undefined) | -4.64
CC(C)(C)OC(=O)C[C@H]1C/C=C\C[C@H](CC(=O)NCCO)C(=O)NC[C@H](c2ccccc2)OC1=O | -2.46
COc1cccc(N(C(=O)CNC(=O)c2ccco2)C(C(=O)NC2CCCC2)c2ccncc2)c1 (centres undefined) | 0.28
O=C(O)CCCn1cc(NC(=O)COc2ccccc2)cn1 | 1.85
Clc1ccc(SCCn2ccnc2)cc1 | -6.09

SMILES | inhibition [%]
O=C(Cc1ccc(Cl)cc1)NCCCn1ccnc1 | 0.59
CCNCCNC(=O)c1c(O)c2c([nH]c1=O)CCCC2 | -0.1
Cc1nn(Cc2ccc(Cl)cc2Cl)c(C)c1NC(=O)CCl | 70.1
Cc1ccc(CCNC(=O)C2CC(c3cccc(F)c3)=NO2)cc1 (centres undefined) | 0.56
C=CCOc1ccc(CNc2nccs2)cc1OC | -5.03
C=CCOc1c(Cl)cc(CNc2nccs2)cc1OC | 56.1
CCCOc1ccc(C(=O)N/N=C/c2c[nH]c3ccc(Br)cc23)cc1 | 1.55
Cc1cc(Nc2ccccc2)c2c([N+](=O)[O-])cc(C)c(C)c2n1 | 6.4
COc1ccccc1Nc1cc(C)nc2c(C)ccc([N+](=O)[O-])c12 | -0.28
COC(=O)C1=C(COc2ccc(C=O)cc2OC)NC(=O)NC1c1cc(C)ccc1C (centres undefined) | -8.91
Cc1cc(C)c2oc(=O)cc(CN3CCC(C)CC3)c2c1 | 5.8
Cc1coc2c(C)c3oc(=O)c(CCC(=O)N4CCC(C(=O)NCCCC(=O)O)(c5ccccc5)CC4)c(C)c3cc12 | 5.29
CC12CCC(C(=O)Nc3cccnc3)(CC1=O)C2(C)C (centres undefined) | -6.21
O=C(NCC1CCCO1)c1ccc([N+](=O)[O-])o1 (centres undefined) | -10.8
O=C(NN(c1ccccc1)c1ccccc1)c1ccc([N+](=O)[O-])o1 | 56.9
C=CCn1c(SCC(=O)NCC2CCCO2)nc2scc(-c3ccccc3)c2c1=O (centres undefined) | -12.7
CCOCCCNC(=S)NCCCNc1nc2cc3c(cc2cc1C#N)OCO3 | -2.17
Cc1ccc(C(=O)/C=C/Nc2ccc(S(=O)(=O)Nc3cc(C)nc(C)n3)cc2)cc1 | 4.23
CCOc1cc(/C=N/NC(=O)C(=O)Nc2cc(Cl)ccc2C)ccc1O | 5.58
Cc1c(C(=O)NCc2ccccc2)cnn1-c1ccccc1 | 0.38
CC(=O)c1cnn(-c2ccccc2)c1C | -0.96
O=C(NN=C1CCCCCC1)c1ccc(Cl)s1 | -7.6
O=C(Nc1ccc(N2CCN(C(=O)c3ccccc3F)CC2)cc1)c1cncc(Br)c1 | 32.6
COc1ccc(NC(=O)CN(C)CC(=O)N(C)C2(C#N)CCC(C)CC2)cc1 (centres undefined) | 6.58

SMILES | inhibition [%]
O=C1Nc2ccccc2/C1=N\c1sc2c(c1C(=O)Nc1ccccc1)CCCC2 | -6.89
COc1ccc(-c2noc(N3CCC(C(=O)Nc4ccccc4F)CC3)n2)cc1 | -6.51
COc1ccc(N2CCc3c(C)nc(SC)nc32)cc1 | 37.6
CSc1nc(C)c2c(n1)N(c1ccc(F)cc1)CC2 | 5.53
Cc1cccc(NC(=O)Cn2nnc(-c3cccs3)n2)c1C | 4.16
Cc1cc2ccccc2c(=O)n1CC(=O)NCC(=O)N1CCN(c2ccccc2)CC1 | 3.46
CC12CCC(C(=O)N3CCCCCC3)(OC1=O)C2(C)C (centres undefined) | 0.66
O=C(c1ccc2nc(N3CCOCC3)sc2c1)N1CCCC1 | -5.7
O=C(c1ccc2nc(N3CCOCC3)sc2c1)N1CCN(C(=O)c2ccco2)CC1 | -6.14
Cc1ccc(S(=O)(=O)N(C)c2ccc(OCC(=O)Nc3ccc(C(=O)N(C)C)cc3)cc2)cc1C | -1.34
Cn1cc(C(=O)N/N=C/C2=C(N3CCOCC3)C(=C/c3ccc([N+](=O)[O-])cc3)/CC2)ccc1=O | 2.15
COc1cc(C(=O)NC(=S)Nc2ccc3[nH]c(=O)[nH]c3c2)cc(OC)c1OC | 5.44
COCCCN1C(=O)C(=O)/C(=C(/O)c2ccc(OC)cc2)C12C(=O)N(C)c1ccccc12 (centres undefined) | 0.02
O=C(/C=C\c1cccs1)c1c(O)ccc2ccc(=O)oc12 | 69.8
CCN(CC)S(=O)(=O)c1ccc2oc(SCC(=O)NC3CC3)nc2c1 | -7.6
CCN(CC)S(=O)(=O)c1ccc2oc(SCC(=O)NCc3ccccc3)nc2c1 | -7.94
COC(=O)C1=C(C)N(c2ccc(OC)cc2)C(=O)/C1=C\c1cccs1 | -1.06
CC(=O)c1ccc(OCC(=O)c2cc(C)n(-c3ccc4c(c3)OCO4)c2C)cc1 | -1.32
O=C(c1cc(Br)ccc1Cl)N1CCN(c2ncccn2)CC1 | 6.19
COCCN(C(=S)Nc1cccc(C)c1C)C(C)c1ccco1 (centres undefined) | 4.25
CCCNC(=O)C(Cc1ccccc1)NC(=O)c1ccc(C(C)(C)C)cc1 (centres undefined) | -2.64
CC(=O)C1=C(O)C(=O)N(c2cccc(Br)c2)C1c1ccc(Br)cc1 (centres undefined) | 1.06
COc1ccc(-c2noc(CSc3nc(-c4ccccc4)cc(=O)[nH]3)n2)cc1 | -1.49
NC1=NC2(CCCC2)n2c(nc3ccccc32)N1 | 1.5

SMILES | inhibition [%]
CC1CCC2(CC1)N=C(N)Nc1nc3ccccc3n12 (centres undefined) | 11.2
O=C(O)c1cc(-c2ccccc2)nc2ccccc12 | -1.59
c1ccc(-c2cc3c(ccc4nonc43)nn2)cc1 | -0.15
COc1cc(C(=O)NCC(c2cccs2)N2CCOCC2)cc(OC)c1OC (centres undefined) | 7.52
CCC(=O)Oc1ccc2c(c1)O/C(=C\c1ccco1)C2=O | 6.29
COc1ccc2c(c1)O/C(=C\c1ccco1)C2=O | -4.09
Cc1ccccc1OCC(O)Cn1c(N2CCCCC2)nc2c1c(=O)[nH]c(=O)n2C (centres undefined) | 6.49
Cc1cc(C)nc(-n2ncc3c2CC(c2ccccc2C)CC3=O)n1 (centres undefined) | 3.74
Cc1ccc(O)c(-c2cc(-c3ccccc3F)[nH]n2)c1 | 33.9
Cc1ccc(-c2cc(-c3ccc(C)cc3O)[nH]n2)cc1 | 17.4
O=C1CN(C(=O)COC(=O)CCC(=O)c2ccc(F)cc2)c2ccccc2N1 | -6.63
CCOCCn1c(CN2CCN(C(=O)c3ccco3)CC2)nc2c1c(=O)n(C)c(=O)n2C | 5.24
COc1cc(C(=O)OC2CC3CCC2(C)C3(C)C)ccc1OC(C)=O (centres undefined) | -10.7
O=c1cc(-c2ccccc2)nc(Cc2c(Cl)cccc2Cl)[nH]1 | 8.31
COCc1cc(=O)[nH]c(Cc2c(Cl)cccc2Cl)n1 | 3.62
O=C(NCc1ccccn1)C(=O)Nc1cc2c3c(c1)CC(=O)N3CCC2 | 5.14
COc1cccc(C(=O)OCC(=O)c2ccc(Br)s2)c1 | -2.52
COc1ccc(C(=O)OCC(=O)c2cc(OC)ccc2OC)c(OC)c1 | -2.93
CSc1nc2nc(-c3ccc(F)cc3)c(CCN3CCN(C)CC3)cn2n1 | -4.6
CNc1nc(NCc2ccccc2)c2ccccc2n1 | 16.5
OCCNc1nc(NCc2ccccc2)c2ccccc2n1 | 5.73
CC1(/[N+]([O-])=C/c2ccc(Cl)cc2Cl)CCCCC1=O (centres undefined) | 3.79
